Screens (PubChem BioAssay)
D2 ag-1 – activates the human D2 dopamine receptor; 340,000 tested, 0.53% active; HEK293 T-REx D2 cells, calcium flux agonist mode; activation, % at 2 µM; AID 485358; P14416;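 active means activation over 3 SD above normal in the single-dose calcium agonist read, cut at about 30% in these data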; further: 0% is about no effect
Target sequence (P14416 whole entry, looked up): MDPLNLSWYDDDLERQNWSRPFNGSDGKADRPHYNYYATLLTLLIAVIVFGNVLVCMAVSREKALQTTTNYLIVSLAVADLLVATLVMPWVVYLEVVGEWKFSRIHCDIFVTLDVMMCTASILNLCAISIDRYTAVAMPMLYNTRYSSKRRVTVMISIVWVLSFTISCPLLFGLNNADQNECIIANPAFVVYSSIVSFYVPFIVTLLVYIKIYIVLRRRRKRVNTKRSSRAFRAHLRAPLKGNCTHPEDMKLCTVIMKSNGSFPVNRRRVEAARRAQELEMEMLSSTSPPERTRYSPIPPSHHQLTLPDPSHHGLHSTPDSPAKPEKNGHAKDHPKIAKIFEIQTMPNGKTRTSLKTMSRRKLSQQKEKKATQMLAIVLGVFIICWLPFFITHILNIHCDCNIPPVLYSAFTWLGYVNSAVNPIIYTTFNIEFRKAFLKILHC
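HEK293 Trex D2 cells, tetracycline-induced, o/n 30 C 5% CO2; no-wash Ca dye, RT 30–90 min; 10-cycle baseline, 23 nl cpd added, kinetic Ca read 180 s; agonist hits = positive Ca response.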
D2 antagonist – antagonizes the human D2 dopamine receptor. 340,000 tested, 2% active. inhibition, % at 10 µM. AID 485344. HEK293 TREx D2 cells, calcium flux, dopamine EC80; in the data active means inhibition above about 30%; inactive means below that, where a call was filed; further: 0% is about no effect
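Antagonism is scored as inhibition of an EC80 dopamine-evoked calcium signal in a force-coupled, tetracycline-inducible HEK293 T-REx D2 line, with compound present 180 s before agonist.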
D2 PAM-1 – D2 dopamine receptor (human) potentiation; potentiation, % at 10 µM; P14416; 340,000 tested, 0.34% active; HEK293 T-REx D2, calcium flux, EC20 dopamine potentiation;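 active means potentiation over 3 SD above the plate norm, cut at about 30% in these data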; further: 0% is about no effect
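Tetracycline-induced HEK293 T-REx cells force-coupled to calcium signalling expressed D2; compounds were pin-added after a 10 s baseline, read kinetically 180 s, then an EC20 dopamine challenge followed with a further 180 s calcium read.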
D2 ag-2 – activates the human D2 dopamine receptor; AID 624465; activation, % (no concentration beside the values); 360,000 tested, 0.084% active; DiscoveRx PathHunter D2 beta-arrestin, luminescence, 90 min; 100% = 57 uM dopamine signal; P14416; in the data active means activation above about 40%; inconclusive means between about 15% and that limit
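Agonist mode: compounds alone added to overnight-plated D2 PathHunter cells for 90 min at 37 C, with 57 uM final dopamine (EC100) defining full response. Beta-arrestin recruitment detected by chemiluminescent reagent, read after 1 h at ambient temperature.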
D2 PAM-2 – human D2 receptor positive allosteric modulation. P14416. DiscoveRx D2 beta-arrestin cells, luminescence, 90 min; 100% = 57 uM dopamine signal. potentiation, % (concentration not given with the values). 360,000 tested, 0.23% active. AID 624464; in the data active means potentiation above about 50%; inconclusive means mostly about 30% to 49%
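D2 cells co-treated with compound plus 50 nM dopamine (EC20) for 90 min at 37 deg C to detect potentiation. Beta-arrestin recruitment was read as enzyme-fragment luminescence after 1 h at ambient temperature. Full response was set by 57 uM dopamine.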
An asterisk follows results filed as active; ? = inconclusive; nt = no result given. Most compounds without a hit are left out; they make up all but 2.4% or so of the library.

SMILES	D2 ag-1	D2 antagonist	D2 PAM-1	D2 ag-2	D2 PAM-2
COc1ccc(Br)cc1CN1CCN(CCO)CC1	0	55*	-23	0	-25
CN(C)P1(N(C)C)=Nc2c(c(N)nn2C)C(c2ccccc2)=N1	-2	31*	-4	1	1
CN1C[C@H](CO)C=C2c3cccc4[nH]cc(c34)C[C@H]21	0	-9	1	69*	8
CN1C(=O)CN=C(c2ccc[nH]2)c2cc(Cl)ccc21 (tested in a mixture with another compound)	nt	nt	nt	-2	-7
Fc1ccc(C(OCCN2CCCC2)c2ccc(Br)cc2)cc1 (stereo not drawn)	4	47*	-23	0	-16
Cc1ncc([N+](=O)[O-])n1CCOC(N)=O	-1	38*	5	-1	-11
CCc1nn(CC(=O)N2CCC3(CC2)OCCO3)c(=O)c2cc3ccccc3n12	32*	-5	-12	3	-2
COc1ccc(C(=O)C(Cc2ccccc2)N(C)C)cc1 (stereo not drawn)	1	1	-3	-2	-21
COc1cc2occc2c2oc(=O)ccc12	-1	33*	-1	0	-23
CCCC12CN3CC(C)(CN(C1)C3c1ccccn1)C2=O (stereo not drawn)	0	nt	6	nt	nt
COc1ccccc1N1CCN(Cc2ccc(Cl)cc2Cl)CC1	-2	35*	-30	0	-35
Cc1cc(C)cc(-n2c(/C=C/c3cccc(F)c3)nc3ccccc3c2=O)c1	0	nt	7	nt	nt
Cc1ccc(Cn2cccc(C(=O)Nc3cc(C)on3)c2=O)cc1	21	nt	19	nt	nt
COc1ccccc1N1CCN(Cc2c(F)cccc2Cl)CC1	4	-20	-29	-1	-42
O=C1CC(c2ccc(C(F)(F)F)cc2)c2c(c3ccccc3oc2=O)O1 (stereo not drawn)	0	nt	-2	nt	nt
N#Cc1c(Br)n(C2OC(CO)C(O)C2O)c2ncnc(N)c12 (stereo not drawn)	nt	nt	nt	70*	?
COc1cc(C)cc(CN2CC=C(c3ccccc3)CC2)c1O	-8	88*	-30	8	-21
Cc1ccc(-n2c(/C=C/c3ccccc3)nc3ccccc3c2=O)cc1Cl	0	nt	7	nt	nt
C/C(=N\Nc1ccccc1)c1c(O)n(Cc2ccccc2)c(=O)[nH]c1=O	-1	-10	8	11	57*
Cc1ccnc(-n2c(-c3ccccc3)nc3ccccc3c2=O)c1	0	33*	16	0	-10
CCN1/C(=C/C=C/C2=[N+](CC)c3ccccc3C2(C)C)C(C)(C)c2ccccc21	nt	nt	nt	-5	-50
COc1ccc2ccc(O)c(CN3CC=C(c4ccccc4)CC3)c2c1	17	19	-17	-2	-4
CCc1nc(SC)ncc1C(=O)Nc1ccc(Cl)cc1C(=O)c1ccccc1	-1	nt	nt	nt	nt
OCCN1C2CCC1CC(O)(c1ccc(F)cc1)C2 (stereo not drawn)	1	48*	-19	-2	-39
Cc1nnc(NC(=O)c2cccn(Cc3cccc([N+](=O)[O-])c3)c2=O)s1	-1	nt	13	nt	nt
SMILES	D2 ag-1	D2 antagonist	D2 PAM-1	D2 ag-2	D2 PAM-2
Cc1ccsc1C(=O)C1CCCN(Cc2c(C)nn(C(C)C)c2C)C1 (stereo not drawn)	-1	57*	-18	-2	-12
CCCCOCCCn1c(N)c(C(=O)OC(C)COC)c2nc3ccccc3nc21 (stereo not drawn)	-2	-13	-2	-8	-29
O=c1c2ccccc2nc(/C=C/c2ccc(F)cc2)n1-c1ccccn1	0	-17	7	-4	-4
C=Cc1ccc(Cn2c(C)c(CNCCc3cc(OC)ccc3OC)c(C(=O)O)c2C)cc1	1	nt	5	nt	nt
CCOc1ccc(CN2CCCC(C(=O)c3ccccc3OC)C2)cc1 (stereo not drawn)	0	72*	-24	7	-21
CCN1CCN(c2ccc(N)cc2C)CC1	4	13	-10	-3	-18
Cn1cc(C(=O)OCC(=O)NC2CCCCC2)c2ccccc21	0	39*	3	-6	-1
Cc1ccc(-n2c(/C=C/c3ccccc3)nc3ccccc3c2=O)cc1C	1	nt	-13	nt	nt
Fc1ccc2c(c1)nnn2C1CCN(Cc2ccccc2)CC1	1	82*	-26	-3	-37
O=[N+]([O-])c1ccc(NCc2ccccc2)c2nonc12	135*	44*	-21	5	4
O=C(CN1C(=O)CN=C(c2ccccc2)c2ccccc21)Nc1cccc(C(F)(F)F)c1	1	nt	nt	nt	nt
O=C(CCN1CC=C(c2ccccc2)CC1)NCc1ccccc1	nt	nt	nt	-2	-10
CCNC(=O)NC(=O)C(C)OC(=O)c1c(C)nn(Cc2ccccc2)c1Cl (stereo not drawn)	-1	40*	1	1	-3
O=C(c1ccc2c(=O)n(Cc3ccc4c(c3)OCO4)c(=S)[nH]c2c1)N1CCC2(CC1)OCCO2	0	44*	6	-1	-10
COC(=O)C1=C(c2cccc(OCc3ccccc3)c2)C[C@@H]2CC[C@H]1N2C(=O)NCc1ccccc1OC	0	-5	-1	0	-19
O=[N+]([O-])c1cccc(CN2CCN(Cc3ccc(Br)cc3)CC2)c1	2	90*	-23	-2	-4
O=C(c1ccc2c(c1)N(Cc1ccc(F)cc1Cl)C(=O)c1ccccc1S2)N1CCC2(CC1)OCCO2	0	nt	-5	nt	nt
CCC1C2Cn3c(nc4ccccc43)C1N(C)O2 (stereo not drawn)	0	10	34*	-2	1
Cc1ccc(-n2nc(C)c3c2NC(=O)CSC3c2ccc(O)cc2)cc1Cl (stereo not drawn)	-2	nt	8	nt	nt
C[C@H]1CCC[C@H](O)CCCCCc2cc(O)cc(O)c2C(=O)O1	1	32*	7	-3	2
Cc1ccc(S(=O)(=O)N2CCCCC2)cc1NC(=O)CN1CC=C(c2ccccc2)CC1	0	4	-6	-4	-11
COc1ccc(N2C(=O)NC(=O)/C(=C/c3ccc(N4CCOCC4)cc3)C2=O)cc1	0	14	8	nt	nt
COc1ccccc1OCCCn1cc(C(=O)c2ccco2)c2ccccc21	2	-10	-1	-4	-6
CN1CCN(c2ccccc2N)CC1	1	-12	-6	0	-14
CN1CCN(c2cc([N+](=O)[O-])ccc2Cl)CC1	1	69*	-33	-4	-9
c1ccc(CN2CCc3nc4ccccc4cc3C2)cc1	78*	76*	-28	95*	27
COC(=O)C1=C(c2c(C)noc2C)C[C@@H]2CC[C@H]1N2C(=O)NCCO	-1	0	-2	-1	-5
CC1(C)Cc2c(sc3c2C(=O)NC(c2cccnc2)N3)CO1 (stereo not drawn)	1	69*	nt	-3	-4
